Several values for one entry are separate records, joined by “and”; a condition that tells them apart may be missing. Equal entries are not always repeated. About 83,000 compounds went through this panel and 20% of them were active in at least one assay; those are over-represented in the sample as a whole.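 Treatment: one concentration, 48 hours, 96-well format. Scoring: percent growth, with anything below 10 considered active.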 Activity calls are given as the source filed them.
Legend:
Experiment in all cases: NCI-60 one-dose screen, 48 h (100 = growth as untreated, 0 = no growth, -100 = all killed)
Details in all cases: 10 µM unless noted
NCI-H23 lung = tested on: NCI-H23 lung
NCI-H226 lung = tested on: NCI-H226 lung
NCI-H322M lung = tested on: NCI-H322M lung
HOP-62 NSCLC = tested on: HOP-62 NSCLC
NCI-H460 lung = tested on: NCI-H460 lung
HOP-92 NSCLC = tested on: HOP-92 NSCLC
NCI-H522 lung = tested on: NCI-H522 lung
A549/ATCC NSCLC = tested on: A549/ATCC NSCLC
786-0 renal = tested on: 786-0 renal
COLO 205 colon = tested on: COLO 205 colon
DU-145 prostate = tested on: DU-145 prostate
K-562 leukemia = tested on: K-562 leukemia
MALME-3M melanoma = tested on: MALME-3M melanoma
MDA-MB-231 breast = tested on: MDA-MB-231 breast
RXF 393 renal = tested on: RXF 393 renal
SF-268 CNS = tested on: SF-268 CNS
SF-295 CNS = tested on: SF-295 CNS
SF-539 CNS = tested on: SF-539 CNS
UACC-257 melanoma = tested on: UACC-257 melanoma
M14 melanoma = tested on: M14 melanoma

Measured: growth

COc1ccc2nc(Cl)cc(C)c2c1
104% (inactive) and -11.5% (active): HOP-92 NSCLC
inactive: NCI-H23 lung 101% and 107% | NCI-H226 lung 96.5% and 104% | NCI-H322M lung 91.3% and 98.1% | HOP-62 NSCLC 104% and 65% | NCI-H460 lung 100% and 111% | NCI-H522 lung 97.5% and 112% | A549/ATCC NSCLC 96.5% and 109% | 786-0 renal 97.2% and 79.2% | COLO 205 colon 104% and 131% | DU-145 prostate 104% and 101% | K-562 leukemia 104% and 89.5% | MALME-3M melanoma 97.5% and 127% | MDA-MB-231 breast 99.9% and 102% | RXF 393 renal 91.6% and 75.9% | SF-268 CNS 101% and 116% | SF-295 CNS 92.8% and 87.6% | SF-539 CNS 96.5% and 107% | UACC-257 melanoma 100% and 95.9% | M14 melanoma 100% and 109%

Oc1nc(NCCc2ccccc2)sc1/C=C1\C=Nc2ncccc21
19.7% (inactive) and 9.01% (active): 786-0 renal
-1.71% (active) and 14.6% (inactive): UACC-257 melanoma
inactive: NCI-H460 lung 15.1% and 14.1% | DU-145 prostate 15.3% and 20.7% | K-562 leukemia 28.5% and 29.9% | MALME-3M melanoma 44.8% and 30.6% | MDA-MB-231 breast 25.9% and 25.5% | SF-295 CNS 18.7% and 22.6% | M14 melanoma 31.7% and 29.9%
-2.98% (active) and 19.9% (inactive): HOP-62 NSCLC
8.14% (active) and 19.1% (inactive): A549/ATCC NSCLC
22.4% (inactive) and 3.3% (active): NCI-H226 lung
8.87% (active) and 10.4% (inactive): SF-268 CNS
4.33% (active) and 26.6% (inactive): NCI-H522 lung
19.6% (inactive) and 5.21% (active): NCI-H322M lung
11.8% (inactive) and -9.73% (active): HOP-92 NSCLC
active: NCI-H23 lung 2.96% and 9.1% | COLO 205 colon -6.84% and 4.78% | RXF 393 renal -30.1% and -20.2% | SF-539 CNS -37.2% and 0.397%

Cn1cnc([N+](=O)[O-])c1Sc1ncnc2nc[nH]c12
inactive: NCI-H23 lung 72.9% and 79.9% | NCI-H226 lung 51.2% and 72.4% | NCI-H322M lung 55.1% and 47.5% | HOP-62 NSCLC 37.2% and 20.8% | NCI-H460 lung 70.4% and 69% | HOP-92 NSCLC 60.7% and 61.4% | NCI-H522 lung 65.1% and 85.9% | A549/ATCC NSCLC 82% and 107% | 786-0 renal 36.2% | COLO 205 colon 94.5% and 112% | DU-145 prostate 44.5% | K-562 leukemia 20.4% and 23.6% | MALME-3M melanoma 75.5% and 93.8% | MDA-MB-231 breast 31.3% and 57.8% | RXF 393 renal 79.5% and 94.4% | SF-268 CNS 69.1% and 49.2% | SF-295 CNS 33.5% and 31.1% | SF-539 CNS 37.8% and 33.3% | UACC-257 melanoma 73.4% and 98.4% | M14 melanoma 30.3% and 21.4%

O=C(O)CCCCc1ccc([N+](=O)[O-])cc1
inactive: NCI-H23 lung 99.6% and 101% | NCI-H226 lung 120% and 108% | NCI-H322M lung 112% and 96.7% | HOP-62 NSCLC 103% | NCI-H460 lung 96.1% and 120% | HOP-92 NSCLC 77.5% and 83.8% | NCI-H522 lung 91.7% and 103% | A549/ATCC NSCLC 97.6% and 102% | 786-0 renal 102% and 96.1% | COLO 205 colon 115% and 113% | DU-145 prostate 106% and 114% | K-562 leukemia 83.7% and 103% | MALME-3M melanoma 102% and 106% | MDA-MB-231 breast 112% and 95% | RXF 393 renal 116% and 148% | SF-268 CNS 98.9% and 115% | SF-295 CNS 113% | SF-539 CNS 94.3% and 102% | UACC-257 melanoma 125% and 97.8% | M14 melanoma 102% and 104%

— PubChem BioAssay (NCI)
